An excerpt weighted towards active compounds, which were near 2.3% of everything screened.
TDP43 rescue: TDP-43 toxicity inhibition in yeast. TDP-43 expressing yeast growth rescue, BacTiter-Glo, 24 h. Potency, µM (series often up to 46.1 µM), most hits filed as activators. 410,000 compounds, 1.8% hits. AID 652104; note: nearly all actives have a fitted effect of over 50% in size
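Readout is BacTiter-Glo luminescence of cell growth, so inhibitors register as activators. TDP-43-expressing yeast at OD600=0.02 in galactose medium, after raffinose pregrowth to mid-log, were incubated with compound for 24 hr at 30 deg C.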
Abeta rescue: restores growth of yeast expressing A-beta42 peptide. 410,000 compounds, 0.063% hits. yeast expressing A-beta42, growth rescue, OD600, 48 h; response scale: 0% DMSO, 100% iron-clioquinol control. AID 1347071. Potency, µM (doses to about 46.1 µM), hits mostly activators; note: nearly all actives have a fitted effect of over 55% in size
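Growth rescue measured by 600 nm absorbance after 48 h yeast culture at 30 C with compound. Values normalized between DMSO and an equimolar ferric chloride plus clioquinol control.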
aSyn rescue: alpha-synuclein toxicity inhibition in yeast; Yeast expressing alpha-synuclein, growth rescue, BacTiter-Glo, 24 h; Potency, µM (titrated, usually from 46.1 µM), actives largely listed as activators; 370,000 compounds, 0.14% hits; AID 652106; note: nearly all actives have a fitted effect of over 65% in size
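Galactose-induced alpha-syn yeast (OD600=0.02, raffinose-pregrown) + pinned cpd, 24 hr, 30 deg C; growth by BacTiter-Glo luminescence. Growth restoration scores as activation.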
pAkt inh: blocks phosphorylation of Akt; Neuro2A IGF-stimulated pAkt S473 HTRF, 20 min; hits give low values; activity change, % for hits at 50 µM; 360,000 compounds, 0.32% hits; in the data active = activity change below about -80%; inconclusive = mostly about -51% to -80%
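Neuro2A cells (4,500/well, DMEM with 0.5% FBS) were treated with compound at a single 50 µM final concentration, stimulated with 6 nM IGF for 20 min at 37 °C, and lysed. Phospho-Akt Ser473 was read by HTRF as 665/615 ratio ×10^4.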
FUS yeast rescue: suppressors of FUS proteinopathy in yeast | S. cerevisiae FUS-expressing, growth rescue, OD600, 24 h | Potency, µM (highest dose often 76.6 µM), actives largely listed as activators | 390,000 compounds, 0.24% hits; note: nearly all actives have a fitted effect of over 55% in size
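S. cerevisiae expressing FUS from galactose induction served as the toxicity model. Growth after 24hr at 30C, read as absorbance at 600 nm, indicates suppression of toxicity; compounds dosed at several concentrations.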
Of the large screens only hits and unclear results are named; the others gave an inactive call. Unless noted, calls come from the whole dose curve; as a rule, active = well fitted curve in the direction sought with a large enough effect; inconclusive = small, poorly fitted or top-dose-only effect, or another doubt; inactive = no such curve, though single readings can be large; an effect the other way counts as inactive or inconclusive.

COc1cc(NC(=O)C2CCN(S(=O)(=O)c3ccc4c(c3)oc(=O)n4C)CC2)cc(OC)c1	none (no result: aSyn rescue, pAkt inh)
CCc1ccc(N2CC(c3nc4ccccc4n3Cc3ccccc3C)CC2=O)cc1 (configuration not stated)	TDP43 rescue 28.2µM, FUS yeast rescue inconclusive (no result: aSyn rescue, pAkt inh)
CCCOc1ccc(Oc2nc(NCC(C)C)nc(N(C)C)n2)nn1	none (no result: aSyn rescue, pAkt inh)
CC(=O)Nc1ccc(NC(=O)C2C3C=CC(C3)C2C(=O)O)cc1 (configuration not stated)	none
ON=C1c2ccccc2-c2ccc(O)cc21	none (no result: FUS yeast rescue)
COc1ccc(C)cc1NS(=O)(=O)c1ccc2c(c1)CCCN2C(C)=O	none (no result: aSyn rescue, pAkt inh)
Cc1cccc(-c2cnn(-c3ccccc3)c2N)c1	TDP43 rescue inconclusive
COC(=O)[C@]12C[C@H](CC(=O)NCC3CCCCC3)C(=O)N(CCc3ccc(OC)c(OC)c3)C1=C[C@H](COCc1ccccc1)O[C@@H]2C	FUS yeast rescue 10µM (no result: TDP43 rescue, Abeta rescue, aSyn rescue, pAkt inh)
COC(=O)C1=C(C)NC(C)=C(C(=O)OC)C1C1CC=CCC1 (configuration not stated)	pAkt inh -130%
Clc1ccc(N2CCN(c3ncnc4c3nc3n4CCCC3)CC2)cc1	TDP43 rescue inconclusive (no result: aSyn rescue, pAkt inh)
COc1ccccc1CC(=O)Nc1ccc2nc(Nc3cccc(C(F)(F)F)c3)cc(C)c2c1	TDP43 rescue 13µM, FUS yeast rescue inconclusive (no result: aSyn rescue, pAkt inh)
Cc1ccc(OCC(=O)NC2CC(C)(C)NC(C)(C)C2)cc1C	none
O=C(c1cccs1)N1CCN(c2ccccc2)CC1	TDP43 rescue inconclusive
CCCN1C(=O)/C(=C/c2ccc(OCC(=O)OCC)cc2)NC1=S	FUS yeast rescue 22µM
COc1ccc(C(=O)c2ccc([N+](=O)[O-])cc2Cl)cc1	TDP43 rescue 11.2µM
O=C(N=c1ccn(-c2nc3ccccc3nc2NS(=O)(=O)c2ccc(Cl)cc2)cc1)c1cccs1	none
CC(C)c1cc(-c2cc(C(=O)NCc3ccccc3)on2)nc(NCC2CC2)n1	TDP43 rescue 16µM, aSyn rescue inconclusive
O=C(Nc1nccs1)C1CCN(S(=O)(=O)c2c(Cl)cccc2Cl)CC1	TDP43 rescue 14µM, Abeta rescue inconclusive (no result: pAkt inh)
Cc1ccc(Sc2c(C)nn(-c3ccccc3)c2OC(=O)C(C)(C)C)cc1	TDP43 rescue 14µM (no result: aSyn rescue, pAkt inh)
O=C(O)CSc1ncnc2c1oc1ccccc12	none
O=C(Nc1ccc2c(c1)OCO2)N1CCN(C/C=C/c2ccccc2)CC1	pAkt inh -83.3%
CCOc1ccc(C2=CC(c3cc(Br)ccc3F)n3ncnc3N2)cc1Cl (configuration not stated)	TDP43 rescue 35µM (no result: aSyn rescue, pAkt inh)
COc1cc(CNn2c(C)n[nH]c2=S)cc(Br)c1OCc1ccc(F)cc1	TDP43 rescue 35µM
COc1ccccc1N1CCN(c2ncnc3c2nnn3C)CC1	none (no result: aSyn rescue, pAkt inh)
O=C(CSc1nnc(SCc2ccc(Cl)cc2)s1)N1CCOCC1	TDP43 rescue 22µM
COc1ccc(C2Nc3ccc(NC(C)=O)cc3C(=O)N2Cc2ccccc2)cc1COc1ccc(NC(C)=O)cc1 (configuration not stated)	none (no result: TDP43 rescue, Abeta rescue, pAkt inh, FUS yeast rescue)
CCOc1ccc(CCNC(=O)c2cn(C)c3ccc(S(=O)(=O)N4CCCCCC4)cc3c2=O)cc1OCC	none (no result: aSyn rescue, pAkt inh)
COC(=O)c1ccc(OC(=O)CS(=O)c2ccccc2[N+](=O)[O-])cc1 (configuration not stated)	TDP43 rescue 13µM
O=S1(=O)C=C(Sc2nc3cc(Cl)ccc3o2)c2ccccc21	TDP43 rescue 13µM
CC(C)c1ccc(NC(=O)C2C3C=CC(CC3)C2C(=O)O)cc1 (configuration not stated)	TDP43 rescue 12.6µM
CCn1c(SCc2ccc(C)cc2)nnc1C1CCN(S(=O)(=O)c2ccc(OC)cc2)CC1	pAkt inh -129.8%
O=C(O)c1nn(CCOc2ccc(Br)cc2)c(=O)c2ccccc12	TDP43 rescue 12.6µM
COC(=O)c1cccc2c1-c1ccccc1/C2=N/O	TDP43 rescue 13µM
C[C@]12c3[nH]c4ccc(Cl)cc4c3CCN1C(=O)[C@@H](CC(=O)NCC13CC4CC(CC(C4)C1)C3)C[C@@H]2C(=O)N1CCOCC1	FUS yeast rescue inconclusive
Cc1ccnc(Nc2nc(-c3ccc(Cl)cc3)cs2)c1	none (no result: TDP43 rescue)
CCc1ccc2ncc3c(-c4ccc(C)cc4)nn(CC(=O)Nc4ccc(C)cc4)c3c2c1	TDP43 rescue inconclusive (no result: aSyn rescue, pAkt inh)
COc1ccccc1NC(=O)CSc1nc2c(oc3ccccc32)c(=O)n1-c1ccc(C)cc1	none (no result: aSyn rescue, pAkt inh)
CCCCCCSc1nnc(-c2cnn(-c3ccccc3)c2-n2cccc2)n1C	none
CC1=C(C(=O)N(C(C)C)C(C)C)CC(CC(=O)NCc2cccc3ccccc23)C(=O)N1Cc1ccc(C(C)(C)C)cc1 (configuration not stated)	aSyn rescue inconclusive, FUS yeast rescue 6.3µM
CCNC(=O)n1nccc1C(C)Oc1ccccc1 (configuration not stated)	TDP43 rescue 11.2µM
CNC(=O)c1ccccc1NC(=O)c1cccc(S(=O)(=O)N2CCC(C)CC2)c1	none
COc1ccc([C@@H]2CC=C(C(=O)O)[C@H](c3ccc(Br)cc3)N2S(=O)(=O)c2ccccc2C)cc1	TDP43 rescue 35µM, FUS yeast rescue inconclusive
COc1ccccc1-c1nc(C(=O)NCC2CCCO2)cc2c1[nH]c1ccccc12 (configuration not stated)	TDP43 rescue 20µM, FUS yeast rescue inconclusive
CC(=O)NC(c1ccccc1)c1nc(-c2ccc3ccccc3c2)cs1 (configuration not stated)	none
CN1CCN(c2nc3ccccc3nc2NS(=O)(=O)c2ccc(Br)cc2)CC1	none
COc1cc2cc(CNc3ccccc3)c(=O)n(CC(=O)Nc3cc(C)cc(C)c3)c2cc1OC	FUS yeast rescue 25.1µM (no result: pAkt inh)
COc1ccc(-c2cc(-c3ccccc3)nc3c2COc2ccc(F)cc2-3)cc1	none (no result: aSyn rescue, pAkt inh)
NCC12CC3CC(C1)CC(CN)(C3)C2	none
CC(=O)Nc1ccc(NC(=O)c2cc3sccc3n2Cc2ccc(Cl)cc2)cc1	none (no result: aSyn rescue, pAkt inh)
Cc1ccc(Cn2cc(C(=O)c3ccc4c(c3)OCO4)c(=O)c3cc(C)ccc32)cc1	FUS yeast rescue inconclusive (no result: aSyn rescue, pAkt inh)
Cc1c(NC(=O)CSc2ccc(Cl)cc2)cccc1-c1nc2ncccc2o1	TDP43 rescue 14µM (no result: pAkt inh)
Cc1ccc(C(=O)c2oc3ccccc3c2NC(=O)Cc2coc3c(C)c(C)ccc23)cc1	none (no result: aSyn rescue, pAkt inh)
CCOC(=O)c1c(C(F)(F)F)cc(-c2ccc(F)cc2)nc1C	none (no result: FUS yeast rescue)
N#CCSc1nnc(COc2cccc3ccccc23)n1-c1ccccc1	TDP43 rescue 20µM
OC(c1cccc(Cl)c1)c1nc(/C=C/c2ccccc2)cs1 (configuration not stated)	TDP43 rescue 8.9µM
CCc1cc(=O)[nH]c(SCc2nc(-c3ccccc3)no2)n1	none (no result: aSyn rescue, pAkt inh)
CC(=O)N(C)c1ccc(C=C2C=Cc3ccccc32)cc1	TDP43 rescue 14µM (no result: FUS yeast rescue)
CCOC(=O)N1CCN(C(=O)C[C@H]2C[C@@]3(C(=O)OC)C(=C[C@H](COCc4ccccc4)O[C@@H]3C)N(Cc3cccc4ccccc34)C2=O)CC1	FUS yeast rescue 22.4µM (no result: TDP43 rescue, Abeta rescue, aSyn rescue, pAkt inh)
COC(=O)CCS(=O)(=O)c1nc(-c2ccccc2)cc(C(F)(F)F)n1	TDP43 rescue inconclusive
COc1cccc(NC(=O)c2oc3ccc(S(=O)(=O)N4CCC5(CC4)OCCO5)cc3c2C)c1	FUS yeast rescue inconclusive (no result: aSyn rescue, pAkt inh)
COC(=O)c1ccccc1NC(=O)c1ncoc1-c1ccco1	none (no result: aSyn rescue, pAkt inh)
COc1cccc(OC)c1C(=O)OCC(=O)Nc1ccc(OC(F)(F)F)cc1	TDP43 rescue 14µM
O=c1[nH]cc(C#Cc2ccccc2)c2ncncc12	none (no result: TDP43 rescue, Abeta rescue, pAkt inh, FUS yeast rescue)
